Compound activity as filed in PubChem.
Hits are enriched below; roughly 19% of the tested compounds scored in any of these assays.
DT40 TDP1 no CPT: qHTS for Inhibitors of human tyrosyl-DNA phosphodiesterase 1 (TDP1): qHTS in cells in absence of CPT; AID 686978, 2013; hit rate 15% among 420,000; Potency, µM (titrated, usually from 46.2 µM), for inactives: at the highest dose activity change, negative = growth inhibition, hits mostly inhibitors; DT40 Tdp1-/- hTDP1 cells, no CPT, ATP luminescence, 48 h; note: potency is the fitted concentration of half-maximal effect; nearly all actives have a fitted effect of over 55% in size
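Chicken DT40 Tdp1-/- cells stably complemented with human TDP1 were seeded at 400 cells/well with DMSO in place of 20 nM camptothecin. After compound pinning, cells grew at least 48 hr at 37 °C; viability read by CellTiter-Glo luminescence.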
DT40 TDP1 CPT: DT40-hTDP1 cell growth loss with CPT; chicken DT40 Tdp1-/-;hTDP1 cells + 20 nM CPT, ATP luminescence, 48 h; Potency, µM (top dose mostly 46.2 µM), without a hit: at the top dose activity change, negative = growth inhibition, actives largely listed as inhibitors; hit rate 12% among 420,000; note: potency is the fitted concentration of half-maximal effect; nearly all actives have a fitted effect of over 55% in size
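Cell growth measured by CellTiter-Glo luminescence after a minimum 48 h, 37 C compound exposure with 20 nM CPT in Tdp1-knockout DT40 cells stably expressing hTDP1, seeded 400/well; qHTS titration format.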
IL-1B inflam inh: inhibitors of inflammasome signaling (IL-1 beta secretion); AID 743279; activity change, % at 57.5 µM; hit rate 4.7% among 360,000; THP-1 LPS/ATP IL-1B secretion, AlphaLISA, 16 h; active compounds read low; in the data active = activity change below about -50%; inconclusive = mostly about -30% to -49%
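Secreted IL-1B measured by AlphaLISA bead assay after 16 h compound exposure of THP-1 cells; compounds (final up to 57.5 uM) added 1 h before LPS (250 ng/mL) and ATP (1.25 mM) stimulation; lower signal means less secretion.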
HT1080 IDH1KD tx: toxicity to HT-1080 IDH1 knockdown cells (counter line) | AID 686971 | Potency, µM (doses to about 46.1 µM), for inactives: at the top dose activity, negative = toxicity, most hits filed as cytotoxic | HT-1080 IDH1 knockdown viability, ATP luminescence, 48 h | hit rate 2% among 360,000;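 note: potency is the fitted concentration of half-maximal effect; 0% = DMSO wells and -100% = cell-free medium wells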
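After a 2 h attachment period, IDH1KD HT-1080 cells took pin-transferred compound for 48 h at 37 °C; ATP-based luminescence after 10 min room-temperature reagent incubation reported viability.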
HT1080NT lethal: kills 2HG-producing HT-1080-NT fibrosarcoma cells; HT-1080-NT fibrosarcoma viability, CellTiter-Glo ATP luminescence, 48 h; Potency, µM (doses to about 46.1 µM), for inactives: top-dose activity, negative = less viability, actives largely listed as cytotoxic; hit rate 1.6% among 360,000;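 note: NT is the 2HG producing partner of a matched IDH1 knockdown line; potency is the fitted concentration of half-maximal effect; 0% = DMSO-treated cells and -100% = media-only wells without cells; nearly all actives have a fitted effect of over 55% in size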
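Luminescent CellTiter-Glo readout after 48 hours of compound exposure at 37 degrees C defined viability of HT-1080-NT cells. Activity was normalized to DMSO wells and cell-free media wells; concentration-response curves were fitted and assigned curve classes.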
Starred values were filed as active, the others as inactive; u = inconclusive; x = no result given; ! = a repeat was not active. Unless noted, calls come from the whole dose curve; as a rule, active = well fitted curve in the direction sought with a large enough effect; inconclusive = small, poorly fitted or top-dose-only effect, or another doubt; inactive = no such curve, though single readings can be large; an effect the other way counts as inactive or inconclusive. Unless noted, % is set by controls: 0 for no effect and ±100 for the full control effect.

SMILES	DT40 TDP1 no CPT	DT40 TDP1 CPT	IL-1B inflam inh	HT1080 IDH1KD tx	HT1080NT lethal
CCCCNC(=O)c1ccc2c(c1)N=C(CC)c1ccccc1S2	4.6µM*	4.1µM*	x	x	x
O=C(COc1ccccc1)NCC(=O)Nc1cccc(S(=O)(=O)NC2=NCCC2)c1	-9%	1%	117	1%	-7%
COc1cccc(CNC(=O)CCC2CCCN(C(=O)c3ccoc3)C2)c1 (stereo not given)	-26%	10%	13	-1%	11%
COc1ccc(C2OC(=O)Cc3cc(OC)c(OC)cc32)cc1 (stereo not given)	-28%	-6%	9	6%	5%
O=C1NC[C@@H](CCCCN2C[C@H](Cc3ccc(O)cc3)N(Cc3ccccc3)C(=O)C2=O)N(CCC2CCCCC2)C1=O	-25%	-7%	-2	3%	11%
COCCn1c(SCC(=O)N2CCCC2=O)nnc1-c1ccncc1	7%	4%	18	-5%	6%
CC[C@@H](C)C(NC(=O)OC(C)(C)C)c1cn([C@@H](Cc2ccc(O)cc2)C(=O)N2CCN(C(=O)OC(C)(C)C)CC2)nn1 (stereo not given in full)	u	u	-17	-6%	1%
CCN(c1ccccc1)c1nnc(NC(=O)Nc2ccccc2F)s1	2.6µM*	u	x	x	x
Cc1c(Cl)cccc1NC(=O)Cc1cccs1	16%	-12%	0	4%	2%
NS(=O)(=O)c1ccc(NS(=O)(=O)c2ccc(NC(=O)C3CC3)cc2)cc1	23%	-1%	-8	4%	13%
C=C(C)Cn1c(SCC)nc2ccccc2c1=O	10µM*!	u	4	11%	5%
CCN(C(=O)c1ccc(Cl)c([N+](=O)[O-])c1)c1ccccc1	15µM*	u	-24	-5%	13%
COc1ccc(CN2CCC(CO)(Cc3cccc(C(F)(F)F)c3)CC2)cc1Cn1cccn1	18µM*	u	-75*	-1%	3%
Cc1onc(-c2ccccc2)c1C(=O)N/N=C/c1cc(Br)c(Br)o1	u	u	-93*	u	-12%
CCCCN(CC)Cc1ccc(CNC(=S)Nc2c(C)cc(C)cc2C)o1	u	2%	0	-7%	4%
Cc1cc(C(=O)CSc2nnc(N)s2)c(C)n1CCc1ccc(Cl)cc1	u	9.2µM*	17	0%	8%
CC(=O)c1c(C)n([O-])c2cc(F)c(F)cc2[n+]1=O	-28%	u	-100*	u	u
N#C/C(=C\Nc1ccc(Cl)cc1)S(=O)(=O)c1ccccn1	-12%	1%	-2	-10%	-19%
CCc1ccc(NC(=O)Cn2c(-c3cncs3)nc3ccccc32)cc1	15µM*	u	x	x	x
Cn1cc(-c2nc3cnc(N4CCNCC4)nc3n(C)c2=O)c2ccccc21	5.8µM*	5.2µM*	x	x	x
O=C(O)CC1(CC(=O)Nc2ccc(F)c(Cl)c2)CCCCC1	-24%	-3%	12	-27%	-17%
CC1(C)CCCN(C(=O)c2ccc3c(c2NCCO)C(=O)c2ccccc2C3=O)C1	u	u	-65*	-9%	-10%
C[C@H](CO)N1C[C@H](C)[C@@H](CN(C)Cc2ccc3c(c2)OCO3)Oc2c(NC(=O)C3CCCCC3)cccc2C1=O	23µM*	21µM*	u	-11%	-8%
O=C1NCCSC1c1ccccc1 (stereo not given)	4%	-4%	-5	5%	8%
Cn1cc(/C=N\NC(=O)c2cccs2)c2ccccc21	12%	-2%	18	4%	15%
SMILES	DT40 TDP1 no CPT	DT40 TDP1 CPT	IL-1B inflam inh	HT1080 IDH1KD tx	HT1080NT lethal
COc1ccc(C(=O)NNC(=S)NC(=O)C(C)(C)C)cc1	7.3µM*	6.5µM*	-102*	u	-28%
O=[N+]([O-])c1ccc(-c2c(-c3ccccc3)ncc3ccc(F)cc23)cc1	u	u	13	-6%	-15%
O=C(/C=C/c1cccs1)N1CCCCC1	-16%	-11%	-7	5%	15%
Cc1cccc(C)c1NC(=O)C[n+]1cc(-c2ccccc2)n2c1CCC2	-4%	1%	-14	0%	3%
COc1ccc(-c2cc(C(=O)N3CCN(C(c4ccccc4)c4ccccc4)CC3)no2)cc1	u	23µM*	-5	-16%	-1%
Cc1ccc(C(=O)OCC(=O)Nc2cc(F)ccc2F)cc1NC(=O)c1ccco1	-27%	-1%	6	-1%	-4%
O=C(Nc1ccc(F)cc1F)C1CCCN(c2ncnc3c2nc2n3CCCCC2)C1 (stereo not given)	15µM*	13µM*	-55*	-11%	-23%
